In the library only some 1.4% were active in any assay of this set; here they are far more common.
DUSP3 inh = inhibitors of human VHR1 phosphatase (DUSP3) | P51452 | recombinant VHR phosphatase, pNPP absorbance | inhibition, % at 13.3 µM | 0.52% of 290,000 active; in the data active = inhibition above about 50%
Target sequence (P51452 whole entry, looked up): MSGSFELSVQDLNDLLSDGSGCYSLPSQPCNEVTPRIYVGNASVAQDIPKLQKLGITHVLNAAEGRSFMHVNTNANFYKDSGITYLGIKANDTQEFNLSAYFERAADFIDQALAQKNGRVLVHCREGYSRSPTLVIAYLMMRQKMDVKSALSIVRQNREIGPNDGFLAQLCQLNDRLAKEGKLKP
ugtP null kill = kills S. aureus RN4220 lacking UgtP | 0.54% of 330,000 active | growth inhibition, % (no concentration beside the values) | S. aureus RN4220 ugtP deletion, OD600 growth, 16 h | AID 1259309; in the data active = growth inhibition above about 68%;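 also: plate controls were untreated wells for no effect and antibiotic for full effect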
SARS 3CLpro inh = SARS-CoV 3CLpro protease inhibition. P0C6X7. recombinant SARS-CoV 3CLpro, quenched FRET peptide cleavage. inhibition, % at 6 µM. 0.14% of 290,000 active; in the data active = inhibition above about 12%
BJeLR viability = BJeLR cell viability loss; 0.17% of 300,000 active; inhibition, % (no concentration beside the values); AID 1554; BJeLR (HRASV12) viability, CellTiter-Glo ATP luminescence, 48 h; in the data active = inhibition above about 50%
RN4220 kill = S. aureus RN4220 growth inhibition. OD600, 16 h. inhibition, % (test concentration not listed). 0.33% of 330,000 active; in the data active = inhibition above about 85%;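 also: plate controls were untreated cells for no effect and reference antibiotic for full effect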
PrPC TRFRET = cell surface PrPC inhibition, primary TR-FRET screen; P04156; TR-FRET read-out; 0.43% of 370,000 active; inhibition, % at 13.8 µM; in the data active = inhibition above about 24%; also: 0% = median of the test wells and 100% = reference compound wells
Numbers without * were called inactive; · = no result shown.

SMILES	DUSP3 inh	ugtP null kill	SARS 3CLpro inh	BJeLR viability	RN4220 kill	PrPC TRFRET
CC1CCC(C(C)C)C(OC(=O)Cn2c(COc3ccccc3)[n+](C)c3ccccc32)C1 (centres undefined)	2.5	100.4*	6.0	29.1	100.6*	-3.5
CC1CCC(C(C)C)C(OC(=O)Cn2c(-c3ccccc3)[n+](C)c3ccccc32)C1 (centres undefined)	1.5	100.5*	-3.2	-1.2	99.5*	19.6
CCOC(=O)c1c(C)sc2c1N(C(=O)CCl)c1cc(Cl)ccc1S2	18.9	92.8*	0.1	0.0	64.1	-7.4
O=C1/C(=C\c2ccc(O)c(O)c2)SC(=S)N1Cc1ccccc1	1.8	98.9*	10.6	-3.4	76.3	4.8
O=C(O)C(=Cc1c(C(=O)O)[nH]c2cc(Cl)cc(Cl)c12)c1ccccc1	·	1.4	·	·	6.8	·
CCOC1OC(C(=O)N2CCN(Cc3ccc4c(c3)OCO4)CC2)=CC(c2ccccc2)C1CCCO (centres undefined)	·	-16.6	·	·	7.8	·
CCC(CC)CN1C(Nc2ccccc2)=NCC1CC(C)C (centres undefined)	·	3.4	·	·	4.8	·
Cc1ccc2c(c1)C(=O)N1C3c4cc(C)ccc4OCC3C(c3ccccc3)[C@]1(C)C(=O)N2 (some centres undefined)	·	-1.6	·	·	-4.9	·
CC(NC(=O)c1nc[nH]c1C(=O)NCC(=O)OCc1ccccc1)C(=O)OC(C)(C)C (centres undefined)	·	-4.7	·	·	6.0	·
O=C(Cn1sc2ccccc2c1=O)NC12CC3CC(CC(C3)C1)C2	10.4	100.6*	-0.4	-2.2	105.9*	·
O=C(NC1CC=CCC(CC(=O)N(CCO)Cc2ccccc2)C(=O)NC(Cc2ccccc2)COC1=O)OCC1c2ccccc2-c2ccccc21 (centres undefined)	·	-3.0	·	·	-2.4	·
NC(=O)C1CC2(CC(c3cccc(NC(=O)c4ccccc4)c3)=NO2)CN1C(=O)C1CCC(=O)N1 (centres undefined)	·	-6.6	·	·	7.5	·
O=C(COc1ccccc1)N=C1SC2CS(=O)(=O)CC2N1Cc1ccccc1 (centres undefined)	59.8*	4.5	2.0	1.5	0.8	-2.3
CCN(CC)c1c([N+](=O)[O-])c(=O)n(C)c2ccccc12	19.9	-2.5	2.1	13.5	7.4	-0.5
CCCCOC(=O)Nc1sc2c(c1C(=O)OC)CCC2	10.4	92.3*	-1.8	0.5	6.5	4.9
Cc1cccc(OCCC(=O)Nc2ccc(C)c(S(=O)(=O)N3CCCCC3)c2)c1	51.3*	-27.4	11.4	-13.2	1.8	21.3
Cc1cc(=O)oc2cc(OC(=O)c3ccccc3)ccc12	7.4	-5.8	4.6	2.8	3.8	-3.0
Cc1c(CCOC(=O)CC23CC4CC(CC(C4)C2)C3)sc[n+]1CC(=O)c1ccccc1	7.3	16.1	-0.3	9.1	-1.9	-8.6
O=C(NN=Cc1ccc([N+](=O)[O-])o1)c1cc(-c2cccc(Br)c2)nc2ccccc12	·	100.3*	·	·	115.4*	·
C#CCNC(=O)C1=CC(c2ccc3c(c2)OCO3)CC(OCc2ccc(CO)cc2)O1 (centres undefined)	·	-3.2	·	·	3.4	·
Cc1ccc(Nc2nc(-c3c(C)nc4ccccn34)cs2)cc1	24.5	32.5	4.7	31.5	46.3	39.0*
COCC(=O)NCc1ccc2c(c1)cc(C)n2C	-11.3	4.2	-4.7	-3.1	2.0	-9.0
CCOC(=O)c1csc(NC(=O)c2ccccc2)n1	12.4	13.2	-4.1	-7.7	-3.0	12.4
CN(NC(=O)C=CC(=O)O)c1ncc(C(F)(F)F)cc1Cl	·	2.9	·	·	9.5	·
COc1ccc(C)cc1S(=O)(=O)N1CCN(C(=O)c2ncoc2-c2ccc(F)cc2)CC1	52.9*	2.5	-2.3	-8.1	0.8	-7.5
SMILES	DUSP3 inh	ugtP null kill	SARS 3CLpro inh	BJeLR viability	RN4220 kill	PrPC TRFRET
CCOC(=O)c1c(S(=O)(=O)Nc2ccc(C)cn2)c(C)n(C)c1C	51.2*	4.7	-5.5	-10.2	2.0	3.1
CN1CCN(C(=O)C(=Cc2ccc3c(c2)OCO3)NC(=O)c2cccs2)CC1	·	-1.3	·	·	-2.0	·
CCN1CCN(C(CNS(=O)(=O)c2ccc(C)cc2)c2cccnc2)CC1 (centres undefined)	51.1*	4.6	1.8	0.8	0.6	-7.4
Cc1cc(Cl)c(S(=O)(=O)NC(C(=O)O)C(C)C)cc1OCC(=O)NC1CCCCC1 (centres undefined)	11.9	4.3	1.8	-1.2	1.8	5.1
CC(O)CNc1ccc(-c2n[nH]c(=O)c3ccccc23)cc1[N+](=O)[O-] (centres undefined)	-1.6	11.6	-4.0	-2.0	5.2	-45.0
CCOC(=O)C1=C[C@@H](C)N(S(=O)(=O)c2ccc(C)cc2)[C@H]1c1ccccc1	·	·	·	·	·	7.2
C=CCCC(Cc1ccc(F)cc1)C(=O)OCC(C)NC(=O)C(CC=C)CC(=O)N(CCO)Cc1ccccc1 (centres undefined)	·	5.7	·	·	0.8	·

High-throughput results: PubChem, several laboratories
